Screen size: about 39,000 compounds; about 3,300 (8.5%) were called active. For the sample, actives were picked, then their nearest neighbours and some compounds at random.
System: HepG2
Test: cytotoxicity call (relative viability < 0.9)
Settings: 10 µM

SMILES | cytotoxicity call
CC(C)NC(=O)N(C)C[C@H]1Oc2ccc(NC(=O)Cc3ccccc3)cc2CC(=O)N([C@H](C)CO)C[C@@H]1C | inactive
COc1ccc(CN(C)C[C@H]2OCCCC[C@@H](C)Oc3ccc(NC(=O)c4ccncc4)cc3C(=O)N([C@H](C)CO)C[C@@H]2C)cc1 | inactive
C[C@@H]1CN([C@H](C)CO)C(=O)c2cc(NC(=O)CCCCCC(=O)Nc3ccccc3N)ccc2O[C@@H]1CN(C)S(C)(=O)=O | inactive
O=C1c2ccc3c4c(ccc(c24)C(=O)N1CCCCO)C(=O)N(CCCCO)C3=O | active
COCCOC(=O)N1C(=O)[C@@]2(c3cc(C#CC4=CCCCC4)ccc31)[C@H](C(=O)N1CCc3cc(OC)c(OC)cc3C1)[C@H]1C(=O)O[C@H](c3ccccc3)[C@H](c3ccccc3)N1[C@@H]2c1ccccc1OCCO | active
C[C@H]1CN([C@@H](C)CO)C(=O)c2cc(NS(C)(=O)=O)ccc2O[C@@H]1CN(C)C(=O)Nc1ccc(C(F)(F)F)cc1 | inactive
Cc1ccc(S(=O)(=O)N(C)C[C@@H]2Oc3cc(Br)ccc3S(=O)(=O)N([C@H](C)CO)C[C@@H]2C)cc1 | inactive
CC(C)CC#Cc1cnc2c(c1)C(=O)N([C@@H](C)CO)C[C@@H](C)[C@@H](CN(C)S(=O)(=O)c1cccs1)O2 | inactive
COc1ccc(NC(=O)N(C)C[C@H]2Oc3c(NS(C)(=O)=O)cccc3C(=O)N([C@H](C)CO)C[C@H]2C)cc1 | inactive
C[C@@H]1CN([C@@H](C)CO)C(=O)c2cccc(NC(=O)Nc3cccc4ccccc34)c2O[C@H]1CN(C)C(=O)Nc1ccc(C(F)(F)F)cc1 | active
CCS(=O)(=O)N1CC[C@]2(CC1)CN([C@@H](CO)c1c2c2ccc(cc2n1C)OC)S(=O)(=O)c1ccccc1 | inactive
C[C@@H]1CCCCO[C@H](CN(C)C(=O)Nc2ccc(F)cc2)[C@H](C)CN([C@@H](C)CO)C(=O)c2cc(NS(=O)(=O)c3ccc(Cl)cc3)ccc2O1 | inactive
C[C@H]1CN([C@@H](C)CO)C(=O)Cc2cc(NC(=O)Nc3ccc(C(F)(F)F)cc3)ccc2O[C@@H]1CN(C)C(=O)Nc1ccccc1 | inactive
C[C@H]1CN([C@@H](C)CO)C(=O)CCCn2cc(nn2)CO[C@H]1CN(C)S(C)(=O)=O | inactive
Cc1noc(C)c1S(=O)(=O)N(C)C[C@@H]1OCCCC[C@H](C)Oc2ccc(NC(=O)Nc3ccccc3)cc2C(=O)N([C@@H](C)CO)C[C@H]1C | inactive
OC[C@@H]1CCCO1 | inactive
COCCNC(=O)C[C@@H]1C[C@H]2c3cc(NC(=O)COC)ccc3O[C@H]2[C@@H](CO)O1 | inactive
COCC(=O)Nc1ccc2c(c1)C(=O)N(C)C[C@H](OC)[C@@H](C)CN(Cc1ccccc1OC)[C@@H](C)CO2 | inactive
C[C@@H]1CN([C@H](C)CO)C(=O)c2cc(NC(=O)CCCCCC(=O)Nc3ccccc3N)ccc2O[C@@H]1CN(C)Cc1ccc(Oc2ccccc2)cc1 | active
COc1ccc(S(=O)(=O)N(C)C[C@@H]2Oc3ccc(NS(=O)(=O)c4ccccc4)cc3C(=O)N([C@H](C)CO)C[C@H]2C)cc1 | inactive
CC(C)NC(=O)N(C)C[C@H]1Oc2ccc(NC(=O)C3CCCCC3)cc2C(=O)N([C@@H](C)CO)C[C@@H]1C | inactive

SMILES | cytotoxicity call
C[C@H](CO)N1C[C@H](C)[C@@H](CN(C)S(=O)(=O)c2ccccc2C#N)OCc2cnnn2CCCC1=O | inactive
COc1ccc(S(=O)(=O)N(C)C[C@@H]2Oc3ccc(NC(=O)NC(C)C)cc3CC(=O)N([C@H](C)CO)C[C@@H]2C)cc1 | inactive
C[C@H]1CN([C@@H](C)CO)C(=O)c2cccc(NC(=O)C3CCCCC3)c2O[C@@H]1CN(C)Cc1ccc(Oc2ccccc2)cc1 | inactive
CS(=O)(=O)N1CCn2cc(Cn3cccn3)nc2C1 | inactive
COc1ccc(NC(=O)Nc2ccc3c(c2)C(=O)N([C@@H](C)CO)C[C@@H](C)[C@H](CN(C)Cc2ccc(Cl)c(Cl)c2)OCCCC[C@H](C)O3)cc1 | inactive
C[C@@H](Oc1ccccc1Cl)c1nc2ccc(Cl)cc2[nH]1 | inactive
[O-][NH2+][O-] | inactive
C[C@@H]1CN([C@@H](C)CO)C(=O)c2cc(NC(=O)Nc3ccc4c(c3)OCO4)ccc2O[C@@H]1CN(C)Cc1ccc(Cl)c(Cl)c1 | active
C[C@@H]1CN([C@H](C)CO)C(=O)Cc2cc(NC(=O)NC3CCCCC3)ccc2O[C@H]1CN(C)Cc1ccc(Oc2ccccc2)cc1 | inactive
C[C@@H]1CCCCO[C@H](CN(C)C(=O)NC2CCCCC2)[C@H](C)CN([C@H](C)CO)C(=O)c2cc(NC(=O)Nc3ccc(F)cc3)ccc2O1 | active
C[C@@H]1CN([C@H](C)CO)C(=O)Cc2cc(NS(=O)(=O)c3ccc(F)cc3)ccc2O[C@H]1CN(C)C(=O)Nc1cccc2ccccc12 | inactive
O=C(O)c1cc2cc(F)ccc2s1 | inactive
C[C@H]1CN([C@@H](C)CO)C(=O)c2cc(NC(=O)Nc3ccc4c(c3)OCO4)ccc2O[C@@H]1CN(C)Cc1ccc(Cl)c(Cl)c1 | inactive
C[C@@H]1CN([C@@H](C)CO)C(=O)c2cccc(NC(=O)Nc3ccc(F)cc3)c2O[C@@H]1CN(C)Cc1ccc(Oc2ccccc2)cc1 | inactive
C[C@@H]1CCCCO[C@@H](CN(C)Cc2ccc(C(=O)Nc3ccccc3N)cc2)[C@@H](C)CN([C@H](C)CO)C(=O)c2cc(NC(=O)Cc3ccccc3)ccc2O1 | inactive
C[C@H](CO)N1C[C@H](C)[C@@H](CN(C)C(=O)Nc2cccc3ccccc23)OCCCC[C@H](C)Oc2ccc(NC(=O)CCCN(C)C)cc2C1=O | inactive
CCOc1ccc(C(=O)Nc2ccc(S(=O)(=O)N3CCCC[C@@H]3c3cccnc3)cc2)cc1OCC | inactive
C[C@H](CO)N1C[C@H](C)[C@H](CN(C)C(=O)CCCN(C)C)OCCCC[C@H](C)Oc2ccc(NC(=O)Nc3ccc(F)cc3)cc2C1=O | inactive
C[C@@H]1CN([C@H](C)CO)C(=O)Cc2cc(NC(=O)CCCCCC(=O)Nc3ccccc3N)ccc2O[C@@H]1CN(C)Cc1ccc(Cl)c(Cl)c1 | active
O=C(C[C@@H]1CC[C@H]2[C@@H](COC[C@@H](O)CN2S(=O)(=O)c2ccccc2F)O1)N1CCC(Cc2ccccc2)CC1 | inactive
C[C@H](CO)N1C[C@H](C)[C@@H](CN(C)Cc2ccc(Cl)c(Cl)c2)Oc2ccc(NC(=O)Nc3ccc(F)cc3)cc2CC1=O | active

SMILES | cytotoxicity call
C[C@H](CO)N1C[C@H](C)[C@H](CN(C)C(=O)Nc2ccccc2)Oc2ccc(NC(=O)CCCN(C)C)cc2C1=O | inactive
C[C@@H]1CN([C@H](C)CO)C(=O)Cc2cc(NS(=O)(=O)c3ccc(Cl)cc3)ccc2O[C@H]1CN(C)Cc1ccc(C(F)(F)F)cc1 | active
C[C@@H]1CN([C@@H](C)CO)C(=O)Cc2cc(NC(=O)CCC(F)(F)F)ccc2O[C@H]1CN(C)Cc1ccc(C(=O)Nc2ccccc2N)cc1 | inactive
COc1ccc(S(=O)(=O)N(C)C[C@@H]2Oc3ccc(N(C)C)cc3C(=O)N([C@H](C)CO)C[C@H]2C)cc1 | inactive
C[C@@H]1CN([C@@H](C)CO)C(=O)Cc2cc(NC(=O)CCN3CCOCC3)ccc2O[C@H]1CN(C)S(=O)(=O)c1cn(C)cn1 | inactive
C[C@@H]1CN([C@H](C)CO)C(=O)c2c(c3ccccc3n2C)-c2ccccc2CO[C@H]1CN(C)C(=O)Nc1cccc(F)c1 | inactive
COc1ccccc1NC(=O)N(C)C[C@H]1Oc2cc(Br)ccc2S(=O)(=O)N([C@@H](C)CO)C[C@H]1C | inactive
C[C@@H]1CCCCO[C@@H](CN(C)CC2CCCCC2)[C@H](C)CN([C@H](C)CO)C(=O)c2cc(NC(=O)Cc3ccccc3)ccc2O1 | inactive
NC(=O)CN1C(=O)C(=O)c2cc(Cl)ccc21 | inactive
O=C(NCCC1=CCCCC1)c1sc2ccccc2c1Cl | inactive
C[C@H](CO)N1C[C@H](C)[C@H](CN(C)CC2CCCCC2)Oc2c(NC(=O)CCCCCC(=O)Nc3ccccc3N)cccc2C1=O | inactive
O=C(NCc1cccc(F)c1)[C@H]1[C@H](CO)[C@H]2Cn3c(cccc3=O)[C@@H]1N2C(=O)c1cnccn1 | inactive
Cl.Cl.Fc1ccc(C(c2ccc(F)cc2)N2CCN(CC=Cc3ccccc3)CC2)cc1 | inactive
C[C@@H]1CN([C@H](C)CO)S(=O)(=O)c2ccc(-c3ccncc3)cc2O[C@H]1CN(C)S(=O)(=O)c1ccccc1F | inactive
C[C@@H]1CN([C@H](C)CO)C(=O)c2cc(NC(=O)Nc3ccc(F)cc3)ccc2O[C@@H](C)CCCCO[C@H]1CN(C)Cc1ccc(C(F)(F)F)cc1 | active
C[C@H](CO)N1C[C@H](C)[C@H](CN(C)Cc2ccc(-c3ccccc3)cc2)Oc2ccc(NC(=O)Nc3ccc(F)cc3)cc2CC1=O | active
C[C@@H]1CN([C@H](C)CO)C(=O)c2cc(NS(=O)(=O)c3ccc(F)cc3)ccc2O[C@@H]1CN(C)S(=O)(=O)c1cccs1 | inactive
C[C@@H]1CCCCO[C@H](CN(C)Cc2ccc(C(F)(F)F)cc2)[C@H](C)CN([C@H](C)CO)C(=O)c2cc(NS(=O)(=O)c3cccs3)ccc2O1 | active
Cc1ccc(S(=O)(=O)Nc2ccc3c(c2)CC(=O)N([C@H](C)CO)C[C@@H](C)[C@H](CN(C)Cc2ccncc2)O3)cc1 | inactive

Reference: the antibiotic and cytotoxicity screens of Wong et al. (2023)
